Compound activity: PubChem BioAssay, several laboratories
EP2 antag = inhibitors of human EP2 prostaglandin E2 receptor. P43116. C6 glioma cells expressing human EP2, cAMP TR-FRET; cells stimulated with saturating PGE2. inhibition, % at 25 µM. actives 0.52% (n = 260,000). AID 1422;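 active means percent inhibition above 40 after rounding to a whole number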;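 further: rat C6 glioma host cells with rolipram phosphodiesterase inhibitor present; the protocol text gives 20 µM as final concentration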
CHT block = human CHT choline transport inhibition; CHT-expressing cells, membrane potential dye, choline response; hits give low values; B-score at 10 µM; actives 0.86% (n = 310,000);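 active means B-score over 3 SD under the library average, and starting fluorescence ratio not unusually high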;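 further: choline stimulus applied at its EC90 after an EC20 pre-addition; B-score computed on integrated fluorescence ratio after choline addition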
Target sequence (Q9GZV3 whole entry, looked up): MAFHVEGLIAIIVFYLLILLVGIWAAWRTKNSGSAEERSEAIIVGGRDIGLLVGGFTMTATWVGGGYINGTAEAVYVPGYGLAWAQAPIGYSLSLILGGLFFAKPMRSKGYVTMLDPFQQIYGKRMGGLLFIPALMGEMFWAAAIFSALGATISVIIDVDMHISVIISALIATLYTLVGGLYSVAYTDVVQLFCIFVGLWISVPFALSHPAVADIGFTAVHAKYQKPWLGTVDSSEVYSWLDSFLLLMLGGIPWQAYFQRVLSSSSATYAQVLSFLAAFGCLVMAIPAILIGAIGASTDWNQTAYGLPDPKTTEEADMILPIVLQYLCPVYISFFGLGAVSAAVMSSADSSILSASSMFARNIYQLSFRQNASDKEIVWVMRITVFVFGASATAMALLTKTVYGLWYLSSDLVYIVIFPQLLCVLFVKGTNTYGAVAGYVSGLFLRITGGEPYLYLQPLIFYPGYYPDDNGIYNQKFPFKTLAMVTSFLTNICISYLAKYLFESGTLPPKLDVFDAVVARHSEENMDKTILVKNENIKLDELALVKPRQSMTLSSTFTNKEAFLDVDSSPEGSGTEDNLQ
EP2 modulator = modulators of human EP2 prostaglandin E2 receptor; P43116; EP2-expressing cells, cAMP HTRF FRET, PGE2 co-stimulation; induction, % at 25 µM; actives 0.83% (n = 260,000); AID 940;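 active means compounds whose cAMP rise, as percent of the full-agonist control response, exceeds 60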;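 further: rat C6 glioma line stably carrying human EP2 under a CMV promoter; the protocol text gives 20 µM as final concentration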
CHT allo act = allosterically activates the human high affinity choline transporter | Q9GZV3 | CHT-expressing cells, membrane potential dye, choline EC20; hits give high values; LV-AA mutant CHT in HEK293 cells | B-score at 10 µM | actives 0.49% (n = 310,000) | AID 488977;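 active means initial fluorescence not abnormally high and integrated response B-score, plate-corrected, over 3 SD above library mean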
A number is an active result; – = inactive; · = not tested or not shown; ! = not confirmed by another sample. Only some compounds are listed: those with a hit (about 2% of all), similar ones and a draw of the others.

SMILES	EP2 antag	CHT block	EP2 modulator	CHT allo act
CC(=O)C1=C(C)NC(SCSc2ccccc2)=C(C#N)C1c1cccnc1 (stereo unspecified)	–	–	–	–
CCC(C)NC(=O)C1CCN(Cc2cc(OC)ccc2OC)CC1 (stereo unspecified)	–	·	–	·
Cc1ccc(CN(CCN(C)C)Cc2c(C)nn(C(C)C)c2C)o1	–	·	–	·
CCCC(c1nnnn1Cc1ccccc1)N(Cc1cc2cc(C)ccc2[nH]c1=O)C1CCCCC1 (stereo unspecified)	–	·	–	·
COc1ccc(C2=Nc3ccc(F)cc3C(c3ccc(OC)c(OC)c3)=NN2)cc1OC	–	·	–	·
O=C(NC1CCCCC1)C(c1ccccc1F)N(Cc1ccc2c(c1)OCO2)C(=O)c1cccs1 (stereo unspecified)	–	·	–	·
CCc1ccc2c(c1)N(C[C@H](C)CN(C)C)c1ccccc1S2	44	·	–	·
O=C(c1ccccc1)N1C(=O)C(c2ccccc2)Oc2ccccc21 (stereo unspecified)	–	–	81.3	–
CCOC(=O)c1c(C)n(C)c2ccc(O)c(CN3CCCCC3)c12	–	-13	–	–
c1ccc2sc(SCN(C3CCCCC3)C3CCCCC3)nc2c1	43.4	·	–	·
O=C(CCCl)N1c2ccccc2Sc2ccccc21	–	·	70	·
O=[N+]([O-])c1ccc2ncccc2c1CCc1c([N+](=O)[O-])ccc2ncccc12	53.0	·	–	·
COc1ccc2c(ccc[n+]2CC(=O)c2ccccc2)c1	·	–	·	–
O=[N+]([O-])c1ccc(O)c2ncccc12	–	–	–	–
Cc1ccccc1COC(=O)c1cc([N+](=O)[O-])ccc1N1CCOCC1	·	–	·	–
COc1cc(C(CCN2CCCC2)c2c(OC)cc(OC)c3c(C)cc(=O)oc23)cc(OC)c1OC (stereo unspecified)	–	–	–	–
COc1ccc(NC(=O)c2ccco2)cc1NC(=O)Cc1ccccc1	–	·	–	·
COc1ccc(C(=O)CSc2nc3c(C)c(C)ccc3cc2C#N)cc1OC	50.2	·	–	·
COc1ccc(-n2c(=O)c3ccccc3c3ccccc3c2=O)c(OC)c1	–	–	–	–
COCCOc1ccc(CN2CCC(O)(c3ccc(F)cc3)CC2)cc1OC	–	·	–	·
CCOC(=O)c1ccc(NC(=O)c2cccc3c2C(=O)N(CC2CCCO2)C3)cc1 (stereo unspecified)	·	–	·	–
C[N+](C)(C)[C@@H](C1=CCCC1=O)c1ccccc1	52.2	·	–	·
CCOC(=O)c1nn(-c2ccc(OC)cc2)c(=O)c(C#N)c1C	73.6	·	–	·
CC(C)OC(=O)c1c(NC(=O)CCC(=O)O)sc2c1CCCCC2	–	–	–	–
COc1cc(/C=C/C(=O)CC(=O)/C=C/c2ccc(O)c(OC)c2)ccc1O	74	–	–	–
SMILES	EP2 antag	CHT block	EP2 modulator	CHT allo act
Cc1cc2cc(C(c3nnnn3C3CCCCC3)N3CCc4ccccc43)c(=O)[nH]c2cc1C (stereo unspecified)	–	·	76.1	·
O=C(c1ccco1)N1c2ccccc2Sc2ccccc21	44	–	–	–
CCOC(=O)COc1ccccc1/C=C\[N+](=O)[O-]	92	–	–	–
COC(=O)c1ccc(N2CCN(C)CC2)c(NC(=O)c2ccc(Br)o2)c1	·	-5.3	·	–
Cn1c(=O)c2c(nc(NCc3ccccc3)n2Cc2ccc(F)cc2)n(C)c1=O	–	·	64	·
CO/N=C/C(=N\Nc1ccc(OC)cc1)C(=O)c1ccc(F)cc1	–	–	–	–
CCc1ccccc1-n1c(SCC(=O)N2CCCC2)nnc1-c1ccccn1	–	–	–	–
CC1(C)CCC2=C(O1)c1ccccc1C(=O)C2=O	40.6	·	–	·
O=C(NN1C(=O)CSC1=S)c1ccc(Br)cc1	–	·	–	·
CC(/C=C/c1ccc(C)o1)=C\C(=O)O	–	–	–	–
Cc1cc(O)c(-c2cc(O)c(C)cc2O)cc1O	134	–	–	–
CCOC(=O)C1=C(N)N2C(=O)C(C)SC2=C(C(=O)OCC)C1c1ccccc1 (stereo unspecified)	–	–	62.3	–
COc1ccc(Br)cc1-c1nc(CCl)cs1	–	–	63	–
CC1Cc2ccccc2N1C(=O)c1cc2nc(-c3ccco3)cc(C(F)(F)F)n2n1 (stereo unspecified)	–	·	72.0	·
O=C(NCc1cccnc1)C1CC(c2ccc(Cl)cc2)=NO1 (stereo unspecified)	–	·	–	·
O=C1c2ccccc2-c2ccc(N(Cc3ccc(Br)cc3)Cc3ccc(Br)cc3)cc21	47.4	·	–	·
Cc1cc(C(=O)NC2CCCCC2C)c2ccccc2n1 (stereo unspecified)	·	–	·	–
COc1cc2nncc(SCc3ccc(Cl)c(Cl)c3)c2cc1OC	54.3	·	–	·
CC1CCN(CC(O)c2ccc3c(c2)CCCN3C(=O)c2ccc(F)cc2)CC1 (stereo unspecified)	–	·	–	·
Cc1ccc(CN(CCCn2ccnc2)Cc2cccn2-c2cccc(F)c2)o1	–	·	61.6	·
CCCCC[C@H](O)/C=C/[C@@H]1[C@@H](CCCCCCC(=O)O)[C@@H](O)C[C@H]1O	–	–	83	–
CCc1cc2ccccc2nc1SCC(=O)Nc1ccccc1Cl	–	·	69.0	·
CCOc1ccc2[nH]c(=O)c(CN(Cc3ccco3)Cc3nnnn3C3CCCC3)cc2c1	–	·	64	·
Cc1ccc2cc(CN(CCCO)C(=S)NC3CCCCC3)c(=O)[nH]c2c1C	–	·	–	·
C[C@H]1C[C@@H]2[C@@H]3CCC4=CC(=O)C=C[C@@]4(C)[C@@]3(Cl)[C@H](Cl)C[C@@]2(C)[C@]1(O)C(=O)COP(=O)(O)O	41	·	–	·
SMILES	EP2 antag	CHT block	EP2 modulator	CHT allo act
CCc1nnc(NS(=O)(=O)c2ccc(NC(=S)NC(=O)/C=C/c3ccc(F)cc3)cc2)s1	133.1	–	–	–
Cn1c2ccccc2c(=O)c2c(=O)n(Cc3ccco3)c(-c3ccc(C(C)(C)C)cc3)nc21	–	–	65	–
O=C1C=C(NCCc2cc(Br)c(O)c(Br)c2)C(=O)c2ncccc21	104	·	–	·
COc1cc(OC)cc(-c2nnc(SCC(=O)N(Cc3ccccc3)C(C)(C)C)o2)c1	–	–	–	–
Nc1nonc1C(=O)NCCN=Cc1cc(Cc2ccccc2)cc(Br)c1O	·	–	61	–
C(=N\Nc1nc(-c2ccccn2)nc2ccccc12)/c1ccccc1	–	–	69	–
O=C1[C@H](CCC(O)c2ccc(F)cc2)[C@@H](c2ccc(O)cc2)N1c1ccc(F)cc1 (stereo partly specified)	–	·	–	·
Oc1ccc(Br)cc1/C=N/n1c(-c2ccccc2)n[nH]c1=S	·	–	·	–
COc1ccc(/C=C/C(=O)NC(=S)Nc2ccc(S(=O)(=O)Nc3cc(OC)ncn3)cc2)cc1	63.9	·	–	·
c1ccc(OCCOCCN2CCN(C(c3ccccc3)c3ccccc3)CC2)cc1	–	–	61	–
CCN1CCCC1CNC(=O)C1CCN(Cc2nc(-c3cccc(Br)c3)oc2C)CC1 (stereo unspecified)	·	–	–	8.32
O[C@@H](c1cc(-c2ccccc2)nc2c1ccc1ccccc12)[C@@H]1CCCCN1	84.3	·	–	·
Cc1n[nH]c(C)c1CNC(=O)Cc1c(C)oc2c1C(=O)CC(C)(C)C2	–	·	–	·
COc1c(C(=O)NCc2nc(-c3ccccc3)no2)cnc2cc(Cl)ccc12	–	·	–	·
COc1ccccc1N1CCN(C(c2ccccc2)c2nnnn2C2CCCCC2)CC1 (stereo unspecified)	–	·	–	·
